# Source: the supplement of paper PMC8728848
# Only a selection was taken, and the strongest signals are over-represented in it overall.
# B1: CLECb-Precomplexed (Mus musculus), P43025 (protein)
# chain: MAKNGLVLCILVVSLLLDQTDGYPSRMKARKHSKRRVKAKDDDLKSQVEKLWREVNALKEMQALQTVCLRGTKVHKKCYLASEGLKHYHEANEDCISKGGTLVVPRNSDEINALRDYGKRSLPGVNDFWLGINDMVTEGKFLDVHGFAVSFLNWDRAQPSGGKRENCVLFSQSAQGKWSDEACRSSKRYICEFIIPTRTRPLEQKLISEEDLAANDILDYKDDDDKV
# What was measured:
# Assay in all cases: glycan array binding signal (z-score within array); higher = stronger binding
# Conditions in all cases: glycan notation: IUPAC condensed, linker removed
# [1] = molecular target: Fuc(a1-2)Gal(b1-3)GlcNAc6S
# Outline: (§1)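 From the Consortium for Functional Glycomics database, 3228 arrays were curated, keeping only those whose protein sequence was available. Binding is given as a within-array Z-score averaged across arrays sharing a protein sequence and across linkers. Negative Z-scores can be read as non-binding.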
# [2] = molecular target: Fuc(a1-2)Gal(b1-4)GlcNAc(b1-2)Man(a1-3)[Fuc(a1-2)Gal(b1-4)GlcNAc(b1-2)Man(a1-6)]Man(b1-4)GlcNAc(b1-4)GlcNAc
# Outline: as §1
# [3] = molecular target: Fuc(a1-2)Gal6S(b1-3)GlcNAc
# Outline: as §1
# [4] = molecular target: Fuc(a1-2)[GalNAc(a1-3)]Gal(b1-4)Glc
# Outline: as §1
# [5] = molecular target: Fuc(a1-2)[GalNAc(a1-3)]Gal(b1-4)GlcNAc(b1-2)Man(a1-3)[Fuc(a1-2)[GalNAc(a1-3)]Gal(b1-4)GlcNAc(b1-2)Man(a1-6)]Man(b1-4)GlcNAc(b1-4)GlcNAc
# Outline: as §1
# [6] = molecular target: Fuc(a1-2)[GalNAc(b1-3)]Gal
# Outline: as §1
# [7] = molecular target: Fuc(a1-3)[Gal(b1-4)]GlcNAc
# Outline: as §1
# [8] = molecular target: Fuc(a1-3)[Gal(b1-4)]GlcNAc(b1-6)[Gal(b1-3)GlcNAc(b1-3)]Gal(b1-4)Glc
# Outline: as §1
# [9] = molecular target: Fuc(a1-3)[Gal3S(b1-4)]GlcNAc6S
# Outline: as §1
# [10] = molecular target: Gal(a1-3)Gal(b1-3)GlcNAc(b1-3)GalNAc
# Outline: as §1
# [11] = molecular target: Gal(a1-3)Gal(b1-3)[Fuc(a1-4)]GlcNAc(b1-2)Man(a1-3)[Gal(a1-3)Gal(b1-3)[Fuc(a1-4)]GlcNAc(b1-2)Man(a1-6)]Man(b1-4)GlcNAc(b1-4)GlcNAc
# Outline: as §1
# [12] = molecular target: Gal(a1-3)GalNAc
# Outline: as §1
# [13] = molecular target: Gal(b1-3)GlcNAc(b1-3)Gal(b1-3)GlcNAc
# Outline: as §1
# [14] = molecular target: Gal(b1-3)GlcNAc(b1-3)Gal(b1-4)GlcNAc(b1-2)Man(a1-3)[Gal(b1-3)GlcNAc(b1-3)Gal(b1-4)GlcNAc(b1-2)Man(a1-6)]Man(b1-4)GlcNAc(b1-4)GlcNAc
# Outline: as §1
# [15] = molecular target: Gal(b1-3)GlcNAc(b1-6)[Gal(b1-3)]GalNAc
# Outline: as §1
# [16] = molecular target: Gal(b1-3)[Fuc(a1-4)]GlcNAc(b1-2)Man
# Outline: as §1
# [17] = molecular target: Gal(b1-3)[Fuc(a1-4)]GlcNAc(b1-2)Man(a1-3)[Gal(b1-3)[Fuc(a1-4)]GlcNAc(b1-2)Man(a1-6)]Man(b1-4)GlcNAc(b1-4)[Fuc(a1-6)]GlcNAc
# Outline: as §1
# [18] = molecular target: Gal(b1-3)[Fuc(a1-4)]GlcNAc(b1-3)Gal(b1-3)[Fuc(a1-4)]GlcNAc
# Outline: as §1
# [19] = molecular target: Gal(b1-4)GlcNAc(b1-2)Man(a1-3)[GlcNAc(b1-2)Man(a1-6)]Man(b1-4)GlcNAc(b1-4)GlcNAc
# Outline: as §1
# [20] = molecular target: Gal(b1-4)GlcNAc(b1-2)[Gal(b1-4)GlcNAc(b1-6)]Man(a1-6)[Gal(b1-4)GlcNAc(b1-2)Man(a1-3)]Man(b1-4)GlcNAc(b1-4)GlcNAc
# Outline: as §1
# [21] = molecular target: Gal(b1-4)GlcNAc(b1-3)Gal(b1-4)Glc
# Outline: as §1
# [22] = molecular target: Gal(b1-4)GlcNAc(b1-3)Gal(b1-4)GlcNAc(b1-2)Man(a1-3)[Gal(b1-4)GlcNAc(b1-3)Gal(b1-4)GlcNAc(b1-2)Man(a1-6)]Man(b1-4)GlcNAc(b1-4)GlcNAc
# Outline: as §1
# [23] = molecular target: Gal(b1-4)GlcNAc(b1-3)Gal(b1-4)GlcNAc(b1-3)Gal(b1-4)GlcNAc(b1-2)[Gal(b1-4)GlcNAc(b1-3)Gal(b1-4)GlcNAc(b1-3)Gal(b1-4)GlcNAc(b1-6)]Man(a1-6)[Gal(b1-4)GlcNAc(b1-3)Gal(b1-4)GlcNAc(b1-3)Gal(b1-4)GlcNAc(b1-2)Man(a1-3)]Man(b1-4)GlcNAc(b1-4)[Fuc(a1-6)]GlcNAc
# Outline: as §1
# [24] = molecular target: Gal(b1-4)GlcNAc(b1-3)Gal(b1-4)GlcNAc(b1-3)Gal(b1-4)GlcNAc(b1-3)Gal(b1-4)GlcNAc(b1-3)Gal(b1-4)GlcNAc(b1-2)Man(a1-3)[Gal(b1-4)GlcNAc(b1-3)Gal(b1-4)GlcNAc(b1-3)Gal(b1-4)GlcNAc(b1-3)Gal(b1-4)GlcNAc(b1-3)Gal(b1-4)GlcNAc(b1-2)Man(a1-6)]Man(b1-4)GlcNAc(b1-4)GlcNAc
# Outline: as §1
# [25] = molecular target: Gal(b1-4)GlcNAc(b1-3)Gal(b1-4)GlcNAc(b1-3)Gal(b1-4)GlcNAc(b1-3)Gal(b1-4)GlcNAc(b1-3)Gal(b1-4)GlcNAc(b1-2)[Gal(b1-4)GlcNAc(b1-3)Gal(b1-4)GlcNAc(b1-3)Gal(b1-4)GlcNAc(b1-3)Gal(b1-4)GlcNAc(b1-3)Gal(b1-4)GlcNAc(b1-6)]Man(a1-6)[Gal(b1-4)GlcNAc(b1-3)Gal(b1-4)GlcNAc(b1-3)Gal(b1-4)GlcNAc(b1-3)Gal(b1-4)GlcNAc(b1-3)Gal(b1-4)GlcNAc(b1-2)Man(a1-3)]Man(b1-4)GlcNAc(b1-4)[Fuc(a1-6)]GlcNAc
# Outline: as §1
# [26] = molecular target: Gal3S(b1-4)[Fuc(a1-3)]Glc6S
# Outline: as §1
# [27] = molecular target: Gal3S(b1-4)[Fuc(a1-3)]GlcNAc6S
# Outline: as §1
# [28] = molecular target: Gal3S6S(b1-4)GlcNAc
# Outline: as §1
# [29] = molecular target: Gal6S(b1-4)Glc6S
# Outline: as §1
# [30] = molecular target: Gal6S(b1-4)GlcNAc6S
# Outline: as §1
# [31] = molecular target: GalNAc(b1-4)GlcNAc(b1-2)Man(a1-3)[GalNAc(b1-4)GlcNAc(b1-2)Man(a1-6)]Man(b1-4)GlcNAc(b1-4)GlcNAc
# Outline: as §1
# [32] = molecular target: GlcNAc(a1-4)Gal(b1-4)GlcNAc(b1-3)Gal(b1-4)GlcNAc
# Outline: as §1
# [33] = molecular target: GlcNAc(b1-3)Gal(b1-4)GlcNAc(b1-2)Man(a1-3)[GlcNAc(b1-3)Gal(b1-4)GlcNAc(b1-2)Man(a1-6)]Man(b1-4)GlcNAc(b1-4)[Fuc(a1-6)]GlcNAc
# Outline: as §1
# [34] = molecular target: GlcNAc(b1-3)Gal(b1-4)GlcNAc(b1-3)Gal(b1-4)GlcNAc(b1-3)Gal(b1-4)GlcNAc(b1-2)Man(a1-3)[GlcNAc(b1-3)Gal(b1-4)GlcNAc(b1-3)Gal(b1-4)GlcNAc(b1-3)Gal(b1-4)GlcNAc(b1-2)Man(a1-6)]Man(b1-4)GlcNAc(b1-4)[Fuc(a1-6)]GlcNAc
# Outline: as §1
# [35] = molecular target: GlcNAc(b1-3)Man
# Outline: as §1
# [36] = molecular target: GlcNAc(b1-3)[GlcNAc(b1-4)][GlcNAc(b1-6)]GlcNAc
# Outline: as §1
# [37] = molecular target: GlcNAc(b1-4)Gal(b1-4)GlcNAc
# Outline: as §1
# [38] = molecular target: GlcNAc(b1-4)GlcNAc(b1-4)GlcNAc
# Outline: as §1
# [39] = molecular target: GlcNAc(b1-4)GlcNAc(b1-4)GlcNAc(b1-4)GlcNAc(b1-4)GlcNAc(b1-4)GlcNAc
# Outline: as §1
# [40] = molecular target: Neu5Ac(a2-3)Gal(b1-3)GlcNAc(b1-2)Man(a1-3)[GlcNAc(b1-4)][Neu5Ac(a2-3)Gal(b1-3)GlcNAc(b1-2)Man(a1-6)]Man(b1-4)GlcNAc(b1-4)GlcNAc
# Outline: as §1
# [41] = molecular target: Neu5Ac(a2-3)Gal(b1-4)GlcNAc(b1-2)Man(a1-3)[Neu5Ac(a2-6)Gal(b1-4)GlcNAc(b1-2)Man(a1-6)]Man(b1-4)GlcNAc(b1-4)GlcNAc
# Outline: as §1
# [42] = molecular target: Neu5Ac(a2-3)Gal6S(b1-4)GlcNAc
# Outline: as §1
# [43] = molecular target: Neu5Ac(a2-3)[GalNAc(b1-4)]Gal(b1-4)GlcNAc
# Outline: as §1
# [44] = molecular target: Neu5Ac(a2-6)Gal
# Outline: as §1
# [45] = molecular target: Neu5Ac(a2-6)Gal(b1-4)GlcNAc(b1-2)Man(a1-3)Man(b1-4)GlcNAc(b1-4)GlcNAc
# Outline: as §1
# [46] = molecular target: Neu5Ac(a2-6)Gal(b1-4)GlcNAc(b1-2)Man(a1-3)[Neu5Ac(a2-3)Gal(b1-4)GlcNAc(b1-2)Man(a1-6)]Man(b1-4)GlcNAc(b1-4)GlcNAc
# Outline: as §1
# [47] = molecular target: Neu5Ac(a2-6)Gal(b1-4)GlcNAc(b1-2)Man(a1-3)[Neu5Ac(a2-6)Gal(b1-4)GlcNAc(b1-2)Man(a1-6)]Man(b1-4)GlcNAc(b1-4)[Fuc(a1-6)]GlcNAc
# Outline: as §1
# [48] = molecular target: Neu5Ac(a2-6)Gal(b1-4)GlcNAc(b1-3)Gal(b1-4)GlcNAc(b1-3)Gal(b1-4)GlcNAc(b1-2)Man(a1-3)[Neu5Ac(a2-6)Gal(b1-4)GlcNAc(b1-3)Gal(b1-4)GlcNAc(b1-3)Gal(b1-4)GlcNAc(b1-2)Man(a1-6)]GalNAc
# Outline: as §1
binder,measurement,setting,value
B1,glycan array binding signal (z-score),[1],-0.588
same,glycan array binding signal (z-score),[2],2.16
same,glycan array binding signal (z-score),[3],-0.377
same,glycan array binding signal (z-score),[4],-0.431
same,glycan array binding signal (z-score),[5],-0.336
same,glycan array binding signal (z-score),[6],-0.291
same,glycan array binding signal (z-score),[7],0.129
same,glycan array binding signal (z-score),[8],0.092
same,glycan array binding signal (z-score),[9],-0.231
same,glycan array binding signal (z-score),[10],0.142
same,glycan array binding signal (z-score),[11],9.55
same,glycan array binding signal (z-score),[12],-0.387
same,glycan array binding signal (z-score),[13],-0.229
same,glycan array binding signal (z-score),[14],0.774
same,glycan array binding signal (z-score),[15],-0.462
same,glycan array binding signal (z-score),[16],-0.166
same,glycan array binding signal (z-score),[17],2.08
same,glycan array binding signal (z-score),[18],0.004
same,glycan array binding signal (z-score),[19],-0.209
same,glycan array binding signal (z-score),[20],2.03
same,glycan array binding signal (z-score),[21],-0.229
same,glycan array binding signal (z-score),[22],2.63
same,glycan array binding signal (z-score),[23],3.07
same,glycan array binding signal (z-score),[24],2.1
same,glycan array binding signal (z-score),[25],11.2
same,glycan array binding signal (z-score),[26],3.47
same,glycan array binding signal (z-score),[27],0.004
same,glycan array binding signal (z-score),[28],-0.251
same,glycan array binding signal (z-score),[29],0.254
same,glycan array binding signal (z-score),[30],0.049
same,glycan array binding signal (z-score),[31],0.242
same,glycan array binding signal (z-score),[32],-0.295
same,glycan array binding signal (z-score),[33],-0.522
same,glycan array binding signal (z-score),[34],-0.255
same,glycan array binding signal (z-score),[35],-0.185
same,glycan array binding signal (z-score),[36],-0.456
same,glycan array binding signal (z-score),[37],-0.159
same,glycan array binding signal (z-score),[38],-0.15
same,glycan array binding signal (z-score),[39],-0.322
same,glycan array binding signal (z-score),[40],-0.444
same,glycan array binding signal (z-score),[41],-0.245
same,glycan array binding signal (z-score),[42],-0.618
same,glycan array binding signal (z-score),[43],-0.321
same,glycan array binding signal (z-score),[44],-0.301
same,glycan array binding signal (z-score),[45],0.007
same,glycan array binding signal (z-score),[46],-0.03
same,glycan array binding signal (z-score),[47],2.94
same,glycan array binding signal (z-score),[48],3.49
